Sampled rows, rich in hits. Any-hit rate of the full collection: about 3.5%.
FBA Mtb inh: inhibitors of M. tuberculosis fructose-bisphosphate aldolase. P9WQA3. purified M. tuberculosis FBA, fluorescence read-out. inhibition, % at 1 µM. 2.3% of 360,000 active. AID 588726
Mtb hypoxia inh: reduces hypoxia-regulated biosensor signal in M. tuberculosis. fluorescence inhibition, % (test concentration not listed). M. tuberculosis hypoxia-regulated fluorescent reporter, fluorescence. 0.1% of 300,000 active; in the data active means fluorescence inhibition mostly above about 23%, no sharp cut-off; inactive means mostly below about 17%
FadD28 binding: inhibitors of Mycobacterium tuberculosis FadD28 bisubstrate binding. inhibition, % at 12.5 µM. FadD28 bisubstrate probe binding, fluorescence polarization. 0.22% of 360,000 active; in the data active means inhibition above about 8.5%, passing the limit was not always enough
GDH-TPI counter-1: GDH-TPI coupled enzyme inhibition counter-screen | 1.2% of 360,000 active | inhibition, % at 4.8 µM | GDH-TPI coupled enzyme counterscreen, NADH absorbance | AID 588335; in the data active means inhibition above about 30%
Rv3671c inh: inhibits the M. tuberculosis serine protease Rv3671c | inhibition, % at 5.96 µM | 0.048% of 320,000 active; in the data active means inhibition above about 38%;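 further: extracellular domain of Rv3671c used as enzyme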
Mtb UGM inh: blocks M. tuberculosis UGM enzyme; AID 504406; inhibition, % at 10 µM; purified UGM, fluorescence polarization probe displacement; 0.06% of 320,000 active; in the data active means inhibition above about 10%, passing the limit was not always enough
Target sequence (P9WIQ1 whole entry, looked up): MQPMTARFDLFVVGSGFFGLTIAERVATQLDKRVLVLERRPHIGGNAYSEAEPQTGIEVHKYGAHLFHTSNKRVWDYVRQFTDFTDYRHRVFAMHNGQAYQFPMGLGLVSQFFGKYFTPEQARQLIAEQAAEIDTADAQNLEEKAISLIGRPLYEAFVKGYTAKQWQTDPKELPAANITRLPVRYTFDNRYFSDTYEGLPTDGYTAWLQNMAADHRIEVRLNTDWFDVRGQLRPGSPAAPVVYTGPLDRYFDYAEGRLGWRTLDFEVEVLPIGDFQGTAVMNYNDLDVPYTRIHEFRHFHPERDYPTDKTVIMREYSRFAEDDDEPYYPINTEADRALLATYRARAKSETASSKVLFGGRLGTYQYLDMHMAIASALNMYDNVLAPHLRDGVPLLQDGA
Mtb FBA confirm: confirmation of M. tuberculosis fructose-bisphosphate aldolase inhibitors; shares compounds with FBA Mtb inh; purified M. tuberculosis FBA, fluorescence read-out; inhibition, % at 1 µM; 78% of 5,600 active
GDH-TPI counter-2: inhibits GDH-TPI coupling enzymes, flagging Mtb FBA hits; shares compounds with FBA Mtb inh; GDH-TPI coupled enzyme counterscreen, fluorescence; inhibition, % at 1 µM; 81% of 5,600 active; AID 652141; in the data active means inhibition above about 10%
Numbers stand for hits. Unless noted, no stated cut-off is given here; in the data, active means inhibition above about 27%; inactive means the rest.

How did O=c1c(-c2ccccc2)c(O)c2c(n1-c1ccccc1)CCCC2 do in these assays?
FBA Mtb inh: inactive; Mtb hypoxia inh: inactive; FadD28 binding: inactive; GDH-TPI counter-1: inactive; Rv3671c inh: inactive; Mtb UGM inh: inactive

How did CC(=O)NCCNC(=O)C1Cc2c(-c3ccccc3)ccnc2O1 (centres undefined) do in these assays?
FBA Mtb inh: inactive; FadD28 binding: inactive; GDH-TPI counter-1: inactive

Results for COC(=O)C1=C(c2ccc3ccccc3c2)CC2CCC1N2C(=O)N1CCCCC1 (centres undefined) ?
Mtb hypoxia inh: inactive

Results for Cc1nn(CC(=O)Nc2ccc3c(c2)nc2n3CCN(C3CCCCC3)C2)c(=O)c2ccccc12 ?
FBA Mtb inh: 51; Mtb hypoxia inh: inactive; FadD28 binding: inactive; GDH-TPI counter-1: inactive; Rv3671c inh: inactive; Mtb UGM inh: inactive; Mtb FBA confirm: 130; GDH-TPI counter-2: 101

How did Cc1cccc2c(C(=O)O)c3cccc(C)c3nc12 do in these assays?
FBA Mtb inh: 95; Mtb hypoxia inh: inactive; FadD28 binding: inactive; GDH-TPI counter-1: inactive; Rv3671c inh: inactive; Mtb UGM inh: inactive; Mtb FBA confirm: 52; GDH-TPI counter-2: 55

How did CCOC(=O)Cc1cc(=O)n2[nH]c(C)c(-c3ccccc3)c2n1 do in these assays?
FBA Mtb inh: 39; FadD28 binding: inactive; GDH-TPI counter-1: inactive; Rv3671c inh: inactive; Mtb UGM inh: inactive; Mtb FBA confirm: 96; GDH-TPI counter-2: 77

How did CN(C)/C=N/c1nc2nccc(-c3ccccc3)n2n1 do in these assays?
FBA Mtb inh: 52; FadD28 binding: inactive; GDH-TPI counter-1: inactive; Rv3671c inh: inactive; Mtb UGM inh: inactive; Mtb FBA confirm: 132; GDH-TPI counter-2: 106

What do the screens show for `O=C(NN=Cc1ccc(O)cc1O)c1ccc(NC(=O)C2CCCCC2)cc1`?
Mtb hypoxia inh: inactive

How did Cc1ccc(CN2CCN(N=Cc3ccc(Cl)c([N+](=O)[O-])c3)CC2)cc1 do in these assays?
Mtb hypoxia inh: inactive

Results for CC(C)Cn1c(-c2cccs2)nc2ccccc21 ?
FBA Mtb inh: 51; Mtb hypoxia inh: inactive; FadD28 binding: inactive; GDH-TPI counter-1: inactive; Rv3671c inh: inactive; Mtb UGM inh: inactive; Mtb FBA confirm: active; GDH-TPI counter-2: 152

How did Cc1ccc(C2C=C(c3ccccc3)Nc3ncnn32)cc1 (centres undefined) do in these assays?
FBA Mtb inh: 30.1; FadD28 binding: inactive; GDH-TPI counter-1: inactive; Rv3671c inh: inactive; Mtb UGM inh: inactive; Mtb FBA confirm: 38.3; GDH-TPI counter-2: 26.1

Results for CC1(C(=O)NCC2CC2)Cc2c(-c3ccc4c(c3)OCO4)ccnc2O1 (centres undefined) ?
FBA Mtb inh: 88.5; FadD28 binding: inactive; GDH-TPI counter-1: inactive; Mtb FBA confirm: 76.1; GDH-TPI counter-2: 51.1

How did COc1ccc(COc2cc(-c3cccc(OC)c3)nc3ccc(NC(=O)C(C)C)cc23)cc1 do in these assays?
FBA Mtb inh: 42.9; Mtb hypoxia inh: inactive; FadD28 binding: inactive; GDH-TPI counter-1: inactive; Rv3671c inh: inactive; Mtb UGM inh: inactive; Mtb FBA confirm: 87.3; GDH-TPI counter-2: 71.1

Results for CC1(C)Nc2ccccc2C(=O)N1NC(=O)c1ccccc1 ?
FBA Mtb inh: inactive; Mtb hypoxia inh: inactive; FadD28 binding: inactive; GDH-TPI counter-1: inactive; Rv3671c inh: inactive; Mtb UGM inh: inactive

What do the screens show for `CC(C)OCCCNC(=O)c1c(N)n(CC2CCCO2)c2nc3ccccc3nc12` (centres undefined)?
FBA Mtb inh: 48.5; Mtb hypoxia inh: inactive; FadD28 binding: inactive; GDH-TPI counter-1: inactive; Rv3671c inh: inactive; Mtb UGM inh: inactive; Mtb FBA confirm: active; GDH-TPI counter-2: active

Results for O=C1NC(c2ccco2)Nc2ccccc21 (centres undefined) ?
FBA Mtb inh: 43; FadD28 binding: inactive; GDH-TPI counter-1: inactive; Rv3671c inh: inactive; Mtb UGM inh: inactive; Mtb FBA confirm: 57; GDH-TPI counter-2: 49

Results for CCOc1cc(C=NNC(=O)c2ccc(NC(=O)CC)cc2)ccc1OC(=O)c1ccccc1 ?
Mtb hypoxia inh: inactive

How did Nc1nonc1-n1nnc(C(=O)NN=Cc2ccccc2Cl)c1-c1ccc2c(c1)OCO2 do in these assays?
Mtb hypoxia inh: inactive

From PubChem
